Test [1] deals with Progesterone receptor (Homo sapiens) (UniProt P06401). Description: qHTS assay to identify small molecule agonists of the progesterone receptor (PR) signaling pathway (AID 1346784; calls by dose curve; note: nearly all actives have a fitted effect of over 30% in size). The essentials:
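HEK 293T PR-UAS-bla reporter cells, 2% charcoal-stripped FBS; 6 hr settle at 37C/5% CO2, compound (DMSO) 16 hr, LiveBLAzer B/G FRET substrate 2 hr RT, fluorescence intensity read.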

Test [2] shares this target. Nature of the test: qHTS assay to identify small molecule antagonists of the progesterone receptor (PR) signaling pathway (AID 1346795; active = well fitted inhibition curve with a large enough effect in the signal ratio in the repeat runs, not every such curve was filed as active; the % refers to the signal ratio). The essentials:
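Beta-lactamase reporter, HEK293T PR-UAS-bla line; 2% charcoal-stripped FBS; 6 hr pre-incubation, 37C/5% CO2. Compound + R5020 1 nM final, 16 hr. LiveBLAzer B/G FRET substrate, 2 hr RT; fluorescence intensity read.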

Test [3] can be described thus: qHTS assay to identify small molecule antagonists of the progesterone receptor (PR) signaling pathway - cell viability counter screen (AID 1346798). Note: series mostly up to about 92 µM; nearly all actives have a fitted effect of over 50% in size. The essentials: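 Luminescence readout (CellTiter-Glo, 30 min, RT) of viability in PR-UAS-bla HEK293T cells exposed to compound and R5020 agonist for 16 hr at 37C, 5% CO2; run in the same wells as the beta-lactamase reporter read.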

The nature of test [4]: qHTS assay to identify small molecule agonists of the progesterone receptor (PR) signaling pathway - cell viability counter screen (AID 1346799; calls by dose curve; note: nearly all actives have a fitted effect of over 45% in size). The essentials: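 HEK293T PR-UAS-bla, 3,000 cells/well, 2% charcoal-stripped FBS; 6 h settle, compound 16 h at 37C/5% CO2; LiveBLAzer 2 h RT, then CellTiter-Glo 30 min RT, luminescence read.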
Test [5] is described as follows: qHTS assay to identify small molecule antagonists of the TGF-beta/Smad signaling pathway - cell viability counter screen (AID 1346824). Note: nearly all actives have a fitted effect of over 50% in size. The essentials:
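SBE-bla HEK 293T cells, incubated overnight, then compound plus 0.25 ng/mL TGF-beta1 (stock added) for 5 hr at 37 C. Viability was read in the same wells by CellTiter-Glo luminescence after 30 min at room temperature.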

Test [6] is described as follows: qHTS assay to identify small molecule agonists of the TGF-beta/Smad signaling pathway - cell viability counter screen (AID 1346829). Note: top concentration of the series differs between compounds; nearly all actives have a fitted effect of over 45% in size. The essentials:
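Tox21 qHTS format: SBE-bla HEK 293T cells treated with DMSO-dissolved compounds for 5 hr; CellTiter-Glo luminescence after 30 min at room temperature.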

Test [7] can be described thus: qHTS assay to identify small molecule agonists of the TGF-beta/Smad signaling pathway (AID 1346859; active = well fitted activation curve with a large enough effect in the signal ratio in the repeat runs, not every such curve was filed as active; the % refers to the signal ratio; note: series mostly up to about 77 µM). The essentials: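 Read-out: fluorescence at 460 and 530 nm (405 nm excitation) after a 2 hr room-temperature incubation with beta-lactamase FRET substrate. SBE-bla HEK 293T cells had been treated with test compounds for 5 hr at 37 C.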
A short description of test [8]: Human pregnane X receptor (PXR) small molecule agonists, qHTS cell viability counter screen (AID 1346977). Note: nearly all actives have a fitted effect of over 50% in size. The essentials:
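Fluorescence read-out (CellTiter-Fluor) of viability in PXR-Luc HepG2 cells, multiplexed with the luciferase agonist read. Compounds in DMSO added after 5hr plating; 24hr total exposure at 37C, 5% CO2.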

The nature of test [9]: Caspase-3/7 induction in HepG2 cells by small molecules, qHTS assay (AID 1346978). Note: nearly all actives have a fitted effect of over 15% in size. The essentials: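 Wild-type HepG2 cells, 2,000/well, settled 5 hr at 37 C and 5% CO2, then compound-treated for 17 hr; caspase-3/7 activity read by luminescent Caspase-Glo 3/7 after 30 min at room temperature.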
Test [10] in a line: Caspase-3/7 induction in CHO-K1 cells by small molecules, qHTS cell viability counter screen (AID 1346979). Note: nearly all actives have a fitted effect of over 35% in size. The essentials:
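CHO-K1 wt, 1,500 cells/well; 5hr pre-incubation 37C/5% CO2; compound pin transfer (DMSO); 16hr exposure; CellTiter-Fluor added, 1hr, fluorescence read.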

A short description of test [11]: Caspase-3/7 induction in HepG2 cells by small molecules, qHTS cell viability counter screen (AID 1346981). Note: series mostly up to about 92 µM; nearly all actives have a fitted effect of over 30% in size. The procedure, abridged: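 Wild-type HepG2 cells (2,000/well) were allowed to settle for 5 hr at 37 C, 5% CO2, then dosed with compounds in DMSO by pin transfer. After 16 hr at 37 C, CellTiter-Fluor was added and fluorescence read 1 hr later.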
Test [12] concerns the target Nuclear receptor subfamily 1 group I member 2 (Homo sapiens) (UniProt O75469). Nature of the test: Human pregnane X receptor (PXR) small molecule agonists, qHTS assay (AID 1346982). Note: nearly all actives have a fitted effect of over 35% in size. The essentials:
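PXR-Luc HepG2 cells (CYP3A4 promoter-driven luciferase) were seeded in medium with 5% charcoal-stripped FBS, left 5 hr at 37 C, then exposed to compounds in DMSO for 24 hr. Luminescence was read after ONE-Glo addition.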

Test [13] addresses Nuclear receptor subfamily 1 group I member 2 (Rattus norvegicus) (UniProt Q9R1A7). Nature of the test: Rat pregnane X receptor (rPXR) activation by small molecules, qHTS assay (AID 1346983). Note: nearly all actives have a fitted effect of over 20% in size. The conditions noted are these: rPXR luciferase reporter cells, One-Glo luminescence, 24 h; max activation: hits give high values. The essentials:
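Cell-based rPXR activation assay: rPXR cells, 2,000 per well, rested 5hr at 37 C, then exposed to compounds in DMSO for 24 hr at 37 C. Luciferase activity read by One-Glo luminescence after 30 min at room temperature.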

Test [14] has as its target Nuclear receptor subfamily 1 group I member 2 (Homo sapiens) (UniProt O75469). Nature of the test: CYP3A4 induction through human pregnane X receptor (PXR) by small molecules, qHTS assay (AID 1346984). Note: nearly all actives have a fitted effect of over 40% in size. The essentials:
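DPX-2 cells (HepG2 co-transfected with PXR and CYP3A4 promoter-luciferase) treated with compounds 24 h at 37C; luciferin-IPA CYP3A4 substrate 3uM final added for 3 h, then One-Glo; luminescence read. qHTS format.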

The target is the same in test [15]. Description: Human pregnane X receptor (PXR) activation by small molecules, qHTS assay (AID 1346985). Note: nearly all actives have a fitted effect of over 40% in size. The essentials: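 DPX-2 cells (HepG2 co-transfected with a PXR response element and a CYP3A4-promoter luciferase construct) were seeded at 2,000 per well, rested 5 hr at 37C, then exposed to DMSO-dissolved compounds for 24 hr. Activation was read as luciferase luminescence.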

Test [16] deals with Cytochrome P450 2C19 (Homo sapiens) (UniProt P33261). Description: Cytochrome P450 Family 2 Subfamily C Member 19 (CYP2C19) small molecule antagonists: luciferase reporter qHTS assay (AID 1671197). Note: series mostly up to about 120 µM; nearly all actives have a fitted effect of over 65% in size. The procedure, abridged: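 Relative luminescence units recorded 20 min after the detection reagent stopped a 1 h, 37C CYP2C19 reaction on proluciferin substrate, which was started by NADPH regeneration following 10 min room-temperature compound preincubation; ketoconazole positive control.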

The nature of test [17]: Caspase-3/7 induction in CHO-K1 cells by small molecules, qHTS assay (AID 1346980). Note: nearly all actives have a fitted effect of over 15% in size. The essentials:
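Wild-type CHO-K1 cells exposed to compounds for 17hr at 37 C, 5% CO2. Caspase-3/7 activity then measured by Caspase-Glo 3/7 luminescence after 30min at room temperature.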

The target of test [18] is Cytochrome P450 2D6 (Homo sapiens) (UniProt P10635). Description: Cytochrome P450 Family 2 Subfamily D Member 6 (CYP2D6) small molecule antagonists: luciferase reporter qHTS assay (AID 1671196). Note: nearly all actives have a fitted effect of over 50% in size. Note: potency is the fitted concentration of half-maximal effect. The essentials: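 CYP2D6 enzyme–substrate mix was held with compound for 10 min at room temperature, then NADPH regeneration solution was added and the reaction ran 1 h at room temperature. Luciferin product was detected by luminescence after 20 min with detection reagent.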

The target in test [19] is Thyrotropin-releasing hormone receptor (Homo sapiens) (UniProt P34981). Description: qHTS assay to identify small molecule antagonists of the thyrotropin-releasing hormone receptor (TRHR) signaling pathway (AID 1346877; active = well fitted inhibition curve with a large enough effect in the repeat runs, not every such curve was filed as active; note: series mostly up to about 51 µM). The essentials: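 TRHR-expressing HEK293 cells were seeded, cultured 18 h at 37 °C, then loaded with calcium dye for 2 h. Compounds were pre-incubated 5 min at room temperature before 1 nM TRH (final) was added, and kinetic fluorescence was recorded for 3 min.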

For test [20] the target is unchanged. Nature of the test: qHTS assay to identify small molecule agonists of the thyrotropin-releasing hormone receptor (TRHR) signaling pathway (AID 1346891; calls by dose curve; note: series mostly up to about 58 µM). The essentials:
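HEK293/TRHR cells, 1500 per well, 18 h 37 °C; Ca dye 2 h 37 °C; pin-tool compound addition (agonist mode); kinetic fluorescence 3 min, 1 s reads; 15 concentrations, triplicate.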

A number with no mark means an inactive call. Records with an inconclusive call do not appear. Calls of active or inactive are those of the source. Unless noted, calls come from the whole dose curve; as a rule, active = well fitted curve in the direction sought with a large enough effect in the repeat runs; inconclusive = weak or mixed curves; inactive = no such curve, though single readings can be large; an effect the other way counts as inactive or inconclusive.
% is set by controls: 0 for no effect and ±100 for the full control effect.

Nuclear receptor subfamily 1 group I member 2 (Homo sapiens), sequence (O75469 whole entry, looked up): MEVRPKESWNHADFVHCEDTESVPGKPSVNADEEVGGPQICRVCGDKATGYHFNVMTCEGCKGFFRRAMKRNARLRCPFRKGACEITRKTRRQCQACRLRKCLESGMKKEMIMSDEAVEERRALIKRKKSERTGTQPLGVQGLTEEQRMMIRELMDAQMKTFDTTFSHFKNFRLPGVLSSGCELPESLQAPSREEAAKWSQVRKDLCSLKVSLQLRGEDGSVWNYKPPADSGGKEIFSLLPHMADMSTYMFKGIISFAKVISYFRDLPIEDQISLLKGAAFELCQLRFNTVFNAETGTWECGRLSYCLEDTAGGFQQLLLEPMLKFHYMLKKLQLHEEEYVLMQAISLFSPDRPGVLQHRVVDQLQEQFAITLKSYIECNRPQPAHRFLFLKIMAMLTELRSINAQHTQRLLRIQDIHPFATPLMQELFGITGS
Thyrotropin-releasing hormone receptor (Homo sapiens), sequence (P34981 whole entry, looked up): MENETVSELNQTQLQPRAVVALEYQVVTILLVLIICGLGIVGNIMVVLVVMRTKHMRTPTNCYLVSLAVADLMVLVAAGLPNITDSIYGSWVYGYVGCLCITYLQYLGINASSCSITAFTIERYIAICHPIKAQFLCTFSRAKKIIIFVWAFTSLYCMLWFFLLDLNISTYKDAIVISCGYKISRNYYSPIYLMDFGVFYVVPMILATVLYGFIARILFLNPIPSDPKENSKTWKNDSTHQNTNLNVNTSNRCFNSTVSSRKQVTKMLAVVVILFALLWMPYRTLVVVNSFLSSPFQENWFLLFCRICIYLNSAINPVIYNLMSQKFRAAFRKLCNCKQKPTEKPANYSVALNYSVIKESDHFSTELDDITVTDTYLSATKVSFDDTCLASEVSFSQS
Cytochrome P450 2D6 (Homo sapiens), sequence (P10635 whole entry, looked up): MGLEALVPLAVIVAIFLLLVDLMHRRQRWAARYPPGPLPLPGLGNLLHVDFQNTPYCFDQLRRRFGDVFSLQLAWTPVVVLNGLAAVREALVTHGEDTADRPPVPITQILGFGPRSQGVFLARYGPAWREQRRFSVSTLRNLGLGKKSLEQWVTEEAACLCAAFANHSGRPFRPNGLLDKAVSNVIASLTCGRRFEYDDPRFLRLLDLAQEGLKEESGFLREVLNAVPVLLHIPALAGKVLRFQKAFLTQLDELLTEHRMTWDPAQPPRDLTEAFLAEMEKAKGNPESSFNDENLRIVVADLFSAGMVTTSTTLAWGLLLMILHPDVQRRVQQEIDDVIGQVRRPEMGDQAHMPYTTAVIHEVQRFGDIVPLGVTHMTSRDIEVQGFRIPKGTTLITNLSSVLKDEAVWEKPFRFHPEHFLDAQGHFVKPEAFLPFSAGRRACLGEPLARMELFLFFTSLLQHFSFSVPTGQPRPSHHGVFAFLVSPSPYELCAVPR
Nuclear receptor subfamily 1 group I member 2 (Rattus norvegicus), sequence (Q9R1A7 whole entry, looked up): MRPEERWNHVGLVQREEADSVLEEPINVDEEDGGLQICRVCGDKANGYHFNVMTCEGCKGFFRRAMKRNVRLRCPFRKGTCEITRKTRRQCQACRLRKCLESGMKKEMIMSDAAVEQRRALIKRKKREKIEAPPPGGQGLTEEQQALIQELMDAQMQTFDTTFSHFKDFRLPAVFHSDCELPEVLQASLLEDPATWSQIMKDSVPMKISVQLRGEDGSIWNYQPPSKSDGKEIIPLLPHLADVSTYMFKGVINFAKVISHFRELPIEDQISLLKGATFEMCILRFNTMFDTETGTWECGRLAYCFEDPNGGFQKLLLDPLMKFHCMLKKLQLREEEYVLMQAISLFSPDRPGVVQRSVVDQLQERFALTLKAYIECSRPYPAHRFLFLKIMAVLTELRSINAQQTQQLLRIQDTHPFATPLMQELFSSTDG
Cytochrome P450 2C19 (Homo sapiens), sequence (P33261 whole entry, looked up): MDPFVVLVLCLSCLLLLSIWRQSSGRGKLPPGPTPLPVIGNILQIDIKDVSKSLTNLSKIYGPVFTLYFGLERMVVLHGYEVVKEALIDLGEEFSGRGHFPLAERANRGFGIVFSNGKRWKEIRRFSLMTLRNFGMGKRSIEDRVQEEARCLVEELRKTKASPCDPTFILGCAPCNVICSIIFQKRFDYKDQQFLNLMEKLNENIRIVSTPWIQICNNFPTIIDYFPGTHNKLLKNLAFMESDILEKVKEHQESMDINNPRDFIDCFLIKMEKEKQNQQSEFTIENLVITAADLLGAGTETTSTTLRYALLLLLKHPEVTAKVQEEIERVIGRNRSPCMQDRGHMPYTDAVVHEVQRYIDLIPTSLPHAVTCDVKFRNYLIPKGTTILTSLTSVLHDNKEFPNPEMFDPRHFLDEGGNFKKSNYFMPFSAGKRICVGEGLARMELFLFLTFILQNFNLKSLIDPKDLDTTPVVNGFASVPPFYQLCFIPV
Progesterone receptor (Homo sapiens), sequence (P06401 whole entry, looked up): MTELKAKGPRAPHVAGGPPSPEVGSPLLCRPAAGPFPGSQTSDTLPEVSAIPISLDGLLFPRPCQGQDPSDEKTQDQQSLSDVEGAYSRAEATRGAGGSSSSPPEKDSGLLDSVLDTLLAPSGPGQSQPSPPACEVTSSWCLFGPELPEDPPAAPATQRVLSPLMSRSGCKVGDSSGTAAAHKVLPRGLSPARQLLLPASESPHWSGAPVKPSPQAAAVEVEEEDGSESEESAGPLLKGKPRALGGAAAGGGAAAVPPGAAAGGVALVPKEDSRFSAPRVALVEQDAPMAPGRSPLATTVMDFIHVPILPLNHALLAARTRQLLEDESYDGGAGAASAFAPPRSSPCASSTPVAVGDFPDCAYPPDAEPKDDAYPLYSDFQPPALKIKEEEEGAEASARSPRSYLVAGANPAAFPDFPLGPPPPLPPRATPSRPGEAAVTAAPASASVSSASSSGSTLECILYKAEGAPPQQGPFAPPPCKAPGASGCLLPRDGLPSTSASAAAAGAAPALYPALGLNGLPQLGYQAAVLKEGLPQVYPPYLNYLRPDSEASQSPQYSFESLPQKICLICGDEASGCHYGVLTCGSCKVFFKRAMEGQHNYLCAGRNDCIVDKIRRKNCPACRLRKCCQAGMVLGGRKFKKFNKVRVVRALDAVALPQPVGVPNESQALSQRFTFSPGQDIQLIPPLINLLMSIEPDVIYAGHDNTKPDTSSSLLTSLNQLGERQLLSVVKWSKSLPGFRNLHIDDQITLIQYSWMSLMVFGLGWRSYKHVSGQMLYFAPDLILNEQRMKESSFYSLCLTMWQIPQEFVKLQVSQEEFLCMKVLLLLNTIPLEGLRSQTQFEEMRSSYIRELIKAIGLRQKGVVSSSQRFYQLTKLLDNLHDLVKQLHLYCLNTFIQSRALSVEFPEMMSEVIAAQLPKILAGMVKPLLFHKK

Turning to `CCCCc1nc(Cl)c(CO)n1Cc1ccc(-c2ccccc2-c2nn[nH]n2)cc1`, the Potency entry in test [1], in test [2], in test [3], in test [4], in [8] and in test [10] was “inactive” each time. In addition, the Potency entry in test [11], in test [12], in [14], in test [15] and in test [16] was “inactive” each time. Further, the outcome in [5], in [6], in [7] and in test [9] was inactive. Further, in test [13], the max activation is -3.95%.
For the molecule `CC(C)(C)C(=O)c1ccccc1`, the Potency result in test [1], in test [2], in test [3], in test [8], in test [10] and in test [11] was “inactive” throughout. The Potency entry in [12], in [18] and in test [16] was “inactive” each time. The call in test [5], in test [6], in test [7] and in test [17] was inactive.
`O=C(O)CCSCCC(=O)O`: the Potency result in test [1], in test [2], in test [3], in [8], in test [10] and in test [11] was “inactive” each time. For the same molecule, the Potency entry in test [12], in [18] and in [16] was “inactive” each time. The result in [5], in [6], in test [7], in test [9] and in test [17] was inactive.
As to `Cc1ccc(C(=O)Nc2ccc(S(=O)(=O)O)c3cc(S(=O)(=O)O)cc(S(=O)(=O)O)c23)cc1NC(=O)c1cccc(NC(=O)Nc2cccc(C(=O)Nc3cc(C(=O)Nc4ccc(S(=O)(=O)O)c5cc(S(=O)(=O)O)cc(S(=O)(=O)O)c45)ccc3C)c2)c1`, the Potency result in [1], in test [2], in [3], in test [20], in [8] and in test [10] was “inactive” in each case. Also, the Potency result in test [11], in test [12], in [14] and in test [15] was “inactive” each time. The outcome in test [5], in test [6], in test [7], in [19] and in test [9] was inactive. In addition, in test [13], the max activation was -1.36%.
On to `CCCCCCC1CCC(=O)O1` (stereo not drawn), for which the Potency entry in test [1], in [2], in test [3], in [20], in [8] and in [10] was “inactive” each time. Further, the Potency result in [11], in [12] and in [18] was “inactive” in each case. Further, the call in test [5], in test [6], in test [7], in [19], in test [9] and in [17] was inactive.
As for `Nc1c2c(nc3c1CCC3)CCCC2`, the Potency result in [1], in test [2], in [3], in test [20], in test [8] and in test [10] was “inactive” each time. Also, the Potency result in [11], in test [12], in test [14], in test [15] and in test [16] was “inactive” in each case. For the same molecule, the molecule was classed as inactive in test [5], in test [6], in [7], in test [19], in test [9] and in [17]. Further, the max activation in [13] is -1.69%. The Potency in [18] is 8.71 µM (active).
